Screens (PubChem)
BAZ2B block = blocks human BAZ2B; Q9UIF8; AlphaScreen BAZ2B-H3K14Ac peptide displacement; Potency, µM (series often up to 114 µM), for the others: at the top dose activity change, negative = inhibition, hits mostly inhibitors; hit rate 4.4% among 360,000; AID 504333; note: % is set by controls: 0 for no effect and ±100 for the full control effect; nearly all actives have a fitted effect of over 60% in size
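Compounds, titrated to a top concentration of 110 uM, were incubated 30 min at room temperature with preformed BAZ2B/acetyl-K14 H3 peptide complex (50 nM each). Proximity signal was measured by AlphaScreen after 20 min with beads.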
JMJD2A Tudor = JMJD2A Tudor domain (human) inhibition; hit rate 4.4% among 390,000; Potency, µM (top dose mostly 114 µM), without a hit: at the highest dose activity change, negative = inhibition, actives largely listed as inhibitors; AlphaScreen JMJD2A-Tudor / H3K4me3 peptide binding; AID 504339; note: % is set by controls: 0 for no effect and ±100 for the full control effect; nearly all actives have a fitted effect of over 50% in size
Sfp PPTase inh = Sfp phosphopantetheinyl transferase inhibition. Q9F4F7. AID 1490. Biochemical Sfp PPTase activity, qHTS. Potency, µM, inactives show largest response in the series, negative = inhibition, hits mostly inhibitors. hit rate 3.5% among 310,000;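 note: the enzyme is Sfp with the accession as filed and its product quenches rhodamine fluorescence; 0% = enzyme reaction without inhibitor and -100% = no enzyme wells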
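Reaction rates are the 30-min fluorescence difference (ex 525, em 598 nm) in wells containing 15 nM Sfp, 5 uM rhodamine-CoA and 12.5 uM BHQ-2-YbbR at pH 7.6 with 10 mM MgCl2.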
ALOX12 inh = blocks human arachidonate 12S-lipoxygenase; P18054; purified 12hLO, xylenol orange hydroperoxide absorbance; Potency, µM (titrated, usually from 108 µM), for inactives: at the highest dose activity change, negative = inhibition, most hits filed as inhibitors; hit rate 1.1% among 580,000; AID 1671190; note: % is set by controls: 0 for no effect and ±100 for the full control effect
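Purified human 12hLO (150 nM final) in 25 mM Hepes, 0.01% Triton X-100, pH 7.0 was preincubated 15 min at room temperature with compound. Then 40 uM arachidonic acid was added, 30 min. Hydroperoxide was read by Fe-XO absorbance ratio 573/405 nm.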
G9a block = G9a (human) methyltransferase inhibition; Q96KQ7; G9a H3K9 monomethylation, AlphaScreen, 2 h; Potency, µM (series often up to 102 µM), for inactives: at the top dose activity, negative = inhibition, hits mostly inhibitors; hit rate 8.8% among 350,000; AID 504332; note: % is set by controls: 0 for no effect and ±100 for the full control effect; nearly all actives have a fitted effect of over 75% in size
Target sequence (Q96KQ7 913-1193 limits assumed): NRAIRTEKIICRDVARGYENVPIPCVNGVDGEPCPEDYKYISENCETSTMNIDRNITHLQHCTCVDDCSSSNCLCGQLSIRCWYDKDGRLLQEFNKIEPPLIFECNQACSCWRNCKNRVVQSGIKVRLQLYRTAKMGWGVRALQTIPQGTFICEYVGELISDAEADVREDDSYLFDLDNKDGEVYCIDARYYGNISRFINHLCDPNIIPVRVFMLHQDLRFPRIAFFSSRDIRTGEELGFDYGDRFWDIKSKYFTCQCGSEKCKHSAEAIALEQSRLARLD
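Methyltransferase reactions run at room temperature for 2 h (20 nM enzyme, 500 nM biotin-H3K9 peptide, 20 uM SAM) after a 15 min compound preincubation; product detected by AlphaScreen beads and anti-H3K9me1 antibody.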
HP1b binding inh = inhibitors of HP1-beta chromodomain binding to methylated histone tails. AlphaScreen HP1-beta / biotin-H3K9me3 peptide binding. Potency, µM (highest dose often 114 µM), for inactives: top-dose activity change, negative = inhibition, hits mostly inhibitors. hit rate 0.56% among 390,000; note: nearly all actives have a fitted effect of over 70% in size
Target sequence (P83916 whole entry, looked up): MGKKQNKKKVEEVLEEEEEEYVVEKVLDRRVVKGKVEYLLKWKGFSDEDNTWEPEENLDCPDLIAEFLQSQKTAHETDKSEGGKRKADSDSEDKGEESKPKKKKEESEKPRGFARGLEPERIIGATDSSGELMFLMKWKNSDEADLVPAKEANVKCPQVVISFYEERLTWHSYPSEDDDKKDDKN
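Compound inhibition of the preformed complex between 50 nM HP1-beta and 50 nM biotinylated H3K9me3 peptide was read by AlphaScreen. Buffer was PBS pH 7.4 with 0.01% Tween-20. Incubations ran 30 min at room temperature, with 10 ug/mL donor/acceptor beads.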
The depositor's hits bear a star; ! = not active in a repeat; [ ] = dose if it differs, or a comment. Sampled rows, rich in hits. Any-hit rate of the full collection: about 8.7%. Calls come from the whole dose curve; as a rule, active = well fitted curve in the direction sought with a large enough effect; inconclusive = small, poorly fitted or top-dose-only effect, or another doubt; inactive = no such curve, though single readings can be large; an effect the other way counts as inactive or inconclusive. Potency is the fitted concentration of half-maximal effect.

How did CCC(CC)NC(=O)Cn1cnc2c1c(=O)n(C)c(=O)n2C do in these assays?
ALOX12 inh: -4.8%

How did COc1ccc2[nH]c3c(c2c1)CCN1C(=O)N([C@@H](C)C(=O)NCc2ccco2)C(=O)[C@]31C do in these assays?
BAZ2B block: 50.1µM*; JMJD2A Tudor: -25.9%; Sfp PPTase inh: 3.6%; ALOX12 inh: -21.7%; G9a block: 0.6%; HP1b binding inh: 11.6%

What do the screens show for `CN(CC(=O)Nc1ccc(Cl)c(Cl)c1)CC(=O)N(CCC#N)c1ccccc1F`?
ALOX12 inh: -40.1%

Results for Cc1ccc(NC(=O)CSc2nnc(-c3ccco3)c(-c3ccco3)n2)cc1 ?
BAZ2B block: 31.6µM*; JMJD2A Tudor: 56.2µM*; Sfp PPTase inh: 8.91µM*; ALOX12 inh: inconclusive; G9a block: inconclusive; HP1b binding inh: inconclusive

How did NC(=O)N/N=C\c1cc(Br)ccc1O do in these assays?
BAZ2B block: 5.3%; JMJD2A Tudor: -15.3%; Sfp PPTase inh: 1.3%; ALOX12 inh: -14.9%; G9a block: 4.1%[59 µM]; HP1b binding inh: 22.0%

Results for CCOC(=O)N/N=C/c1cc(C)n(-c2ccccc2)c1C ?
BAZ2B block: -28.8%; JMJD2A Tudor: -31.4%; Sfp PPTase inh: 9.0%; ALOX12 inh: -8.5%; G9a block: inconclusive; HP1b binding inh: 4.5%

How did O=C(Nc1ccc(N2CCOCC2)cc1N1CCOCC1)c1ccccc1 do in these assays?
JMJD2A Tudor: -13.0%; ALOX12 inh: -45.6%; HP1b binding inh: 4.6%

Results for CC(=O)NC(c1ccccc1)c1cc(Cl)c2cccnc2c1O (stereo not drawn) ?
BAZ2B block: 35.5µM*; JMJD2A Tudor: inconclusive; Sfp PPTase inh: 1.2%; ALOX12 inh: -3.9%; HP1b binding inh: 32.4%

What do the screens show for `COc1ccc(C2NC(=O)NC(C)=C2[N+](=O)[O-])cc1OC` (stereo not drawn)?
BAZ2B block: 0.5%; JMJD2A Tudor: 4.3%; Sfp PPTase inh: 9.6%; ALOX12 inh: 4.5%; G9a block: 22.8%[59 µM]; HP1b binding inh: 35.1%

How did O=C(/C=C/c1ccc([N+](=O)[O-])cc1)N(c1ccccn1)C1CCCCC1 do in these assays?
JMJD2A Tudor: 56.2µM*; Sfp PPTase inh: -0.7%; ALOX12 inh: inconclusive; G9a block: 5.62µM*; HP1b binding inh: inconclusive

What do the screens show for `O=C(NC(=S)N1CCCCC1c1cccnc1)c1ccc(Br)cc1` (stereo not drawn)?
BAZ2B block: -4.1%[57.1 µM]; JMJD2A Tudor: -0.3%; Sfp PPTase inh: -25.0%; ALOX12 inh: inconclusive; G9a block: 22.4µM*; HP1b binding inh: 35.5%

How did O=C(Nc1cccc(-c2ccc(N3CCCC3)nn2)c1)Nc1c(F)cccc1F do in these assays?
ALOX12 inh: 11.6%

Results for CCCOC(c1ccccc1)(c1ccccc1)C(Oc1nc(C)cc(C)n1)C(=O)O (stereo not drawn) ?
BAZ2B block: -15.9%; JMJD2A Tudor: -4.0%; Sfp PPTase inh: 2.6%; ALOX12 inh: 0.0%; G9a block: 70.8µM*; HP1b binding inh: 30.7%

Results for Cc1cc(C)c(CNC(=O)c2nc(-c3cccc(F)c3)cc3c2ccn3C(C)C)c(=O)[nH]1 ?
ALOX12 inh: -0.6%[176 µM]

Results for CC(NC(=O)c1ccccc1)c1nc2ccccc2n1Cc1ccccc1F (stereo not drawn) ?
BAZ2B block: -35.0%[57.1 µM]; Sfp PPTase inh: 5.7%; ALOX12 inh: -22.9%; G9a block: 50.1µM*

Results for COc1cc(C2Nc3ccccc3C(=O)N2C2CC2)ccc1O (stereo not drawn) ?
ALOX12 inh: -7.5%

What do the screens show for `N#Cc1cccc(Cn2c(CN3CCCCC3)nc3scc(-c4cccs4)c3c2=O)c1`?
ALOX12 inh: 0.0%

How did COc1ccc(NC(=O)c2oc3ccccc3c2NC(=O)c2nn(-c3cccc(C)c3)ccc2=O)cc1 do in these assays?
ALOX12 inh: -20.3%

How did COC(=O)C1(NC(=O)c2ccc3c(c2)OCCCO3)CCCCC1 do in these assays?
ALOX12 inh: 4.1%

What do the screens show for `Cc1c(Cl)cccc1NC(=S)N(Cc1ccco1)C(C)c1ccccn1` (stereo not drawn)?
JMJD2A Tudor: -19.0%; Sfp PPTase inh: -9.5%; ALOX12 inh: 24.6%; G9a block: inconclusive; HP1b binding inh: 17.5%

What do the screens show for `Cc1cc2c(c(=O)n1Cc1cccnc1)C(c1cccs1)C(C#N)=C(N)O2` (stereo not drawn)?
BAZ2B block: inconclusive; JMJD2A Tudor: -13.0%; Sfp PPTase inh: 79.4µM*; ALOX12 inh: 0.0%; G9a block: -5.5%[0.501 µM]; HP1b binding inh: 56.0%

What do the screens show for `O=C(Cn1cnc2ccccc21)Nc1ccc(C(=O)O)cc1`?
BAZ2B block: -1.0%; JMJD2A Tudor: -17.4%; Sfp PPTase inh: 9.5%; ALOX12 inh: 8.3%; G9a block: -25.7%[59 µM]; HP1b binding inh: 25.7%

Results for O=C(Nc1ccccc1)Nc1cccc(C(=O)NCC2CCCO2)c1 (stereo not drawn) ?
ALOX12 inh: -1.6%

Results for NCCCCC(=O)O ?
BAZ2B block: 5.3%; JMJD2A Tudor: -9.4%; Sfp PPTase inh: -14.5%; ALOX12 inh: -9.4%; G9a block: -17.6%[59 µM]; HP1b binding inh: 18.2%

What do the screens show for `COc1ccccc1CCNC(=O)Cn1c(=O)oc2ccccc21`?
BAZ2B block: 79.4µM*; JMJD2A Tudor: -16.4%; Sfp PPTase inh: -19.5%; ALOX12 inh: 0.0%; G9a block: 39.8µM*; HP1b binding inh: 12.9%

What do the screens show for `O=C(N/N=C/c1cc(Br)ccc1O)c1ccncc1`?
BAZ2B block: 20µM*; JMJD2A Tudor: 28.2µM*; Sfp PPTase inh: 27.3%; ALOX12 inh: 1.2%; G9a block: 58.9%[12.7 µM]; HP1b binding inh: 35.2%

What do the screens show for `N#Cc1cccc(-c2ccnc(N[C@H]3CO[C@H]4[C@@H]3OC[C@@H]4NC(=O)c3cccs3)n2)c1`?
ALOX12 inh: 23.5%[176 µM]

How did CC1=NN(c2nc(C)cc(C)n2)C(=O)C1Cc1cccc(Cl)c1 (stereo not drawn) do in these assays?
ALOX12 inh: 0.7%

How did Nc1ccc(N2CCN(c3ccc(F)cc3)CC2)cc1 do in these assays?
BAZ2B block: 35.5µM*; JMJD2A Tudor: inconclusive; Sfp PPTase inh: -2.7%; ALOX12 inh: inconclusive; HP1b binding inh: inconclusive

Results for CCOC(=O)c1cnc2ccc(C)cc2c1Nc1ccc(N2CCOCC2)cc1 ?
BAZ2B block: 35.5µM*; JMJD2A Tudor: 28.2µM*; Sfp PPTase inh: -18.6%; ALOX12 inh: inconclusive; G9a block: 39.8µM*; HP1b binding inh: 22.4µM*
